Values without a mark were called inactive. No rule for the calls is given here.
Potency is read from the fitted curve at half-maximal effect.

The test deals with HIV-1 nucleocapsid protein NCp7 (binding to TG oligonucleotide). Nature of the test: HIV Nucleocapsid (AID 346).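 Also: potency is for inhibitors that block NC binding and lower polarization.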 To be noted: HIV-1 NC / fluorescein-TGTGTGTG probe, fluorescence polarization. The procedure, abridged:
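Fluorescence polarization binding of 100 nM HIV-1 NC to 10 nM fluorescein-labelled TG4xF oligonucleotide. Buffer was Hepes pH 7.5 with 250mM NaCl, 1uM ZnCl2, TCEP and 2-mercaptoethanol. Compounds were incubated 1 hr at room temperature before the read.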
In general terms: In fluorescence polarisation assays a small probe gives low polarisation when free and higher when bound to something large.
Take `COc1ccc(CNc2nc(-c3ccc(N(C)C)cc3)nc3ccccc23)c(OC)c1`: the Potency is over 20 µM. In the case of `COc1ccccc1CCn1c(=O)c(-c2ccccc2)nc2cncnc21` it was over 20 µM; in that of `COc1cccc(-c2nccc(NCc3cccs3)n2)c1`, over 20 µM. The figure for `CS(=O)(=O)N1CCC2(CC1)CN(Cc1ccccc1)C2` is over 20 µM; for `O=C(Nc1ccccc1)N1CCC2(CCNCC2)CC1` it is over 20 µM. In the case of `COC(=O)N1CCC[C@@]2(CCN(c3ccccc3)C2)C1` it was over 20 µM; in that of `CN1CCC2(CC1)CCN(C(=O)c1ccncc1)CC2`, over 20 µM; in that of `O=C(c1cc(C(F)(F)F)cc(C(F)(F)F)c1)N1CCC2(CCCN(Cc3nccs3)C2)CC1`, over 20 µM. Turning to `CN(C)c1ncc2nc(-c3ccc(Cl)cc3)c(=O)n(C[C@H]3CCCO3)c2n1`, the Potency was over 20 µM. The figure for `CN(C)C(=O)c1ccc(-c2nc(NCc3ccccc3)c3ccccc3n2)cc1` is over 20 µM; for `CC(C)NC(=O)N1CC2(CCN(C(=O)c3cc(C(F)(F)F)cc(C(F)(F)F)c3)CC2)C1` it is over 20 µM; for `N#Cc1cccc(NC(=O)N2CCC3(CC2)CCN(C(=O)c2cccc(F)c2)CC3)c1` it is over 20 µM. On to `COc1ccc2[nH]cc(CCNc3ncncc3-c3ccc(C(=O)N(C)C)cc3)c2c1`, for which the Potency is over 20 µM. With `COc1ccccc1CNc1cc(-c2ccccc2OC)ncn1`, the Potency is over 20 µM. On to `COc1ccc(C(=O)N2CCC[C@@]3(CCN(Cc4ccccc4OC)C3)C2)cc1`, for which the Potency is over 20 µM.

These data come from PubChem BioAssay (NCATS).
